# PLAP activator – activators of human placental alkaline phosphatase. purified PLAP enzyme, luminescent substrate read-out; active compounds read high. activation fold at 20 µM. AID 696. actives 1.2% (n = 96,000). P05187; in the data active = activation fold above about 2
# CYP2C9 inhib – human CYP2C9 inhibition; CYP2C9 Supersomes, luciferin-H conversion, luminescence; inhibition, % at 5 µM; actives 20% (n = 96,000); P11712;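 active = blocking of liver enzyme CYP2C9 beyond about 50% at 5 µM, limit read from the data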
# CYP2C19 act – activators of human cytochrome P450 2C19. P33261. recombinant CYP2C19, luciferin-H EGE luminescence; active compounds read high; 0 = fully inhibited enzyme, 1 = untreated enzyme. activation factor at 5 µM. 96,000 tested, under 10 active;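 active = activation factor of at least 2 at 5 µM in the primary screen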;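 also: 0 = wells with 2.5 mM tranylcypromine and 1 = vehicle-only wells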
# Target sequence (P33261 whole entry, looked up): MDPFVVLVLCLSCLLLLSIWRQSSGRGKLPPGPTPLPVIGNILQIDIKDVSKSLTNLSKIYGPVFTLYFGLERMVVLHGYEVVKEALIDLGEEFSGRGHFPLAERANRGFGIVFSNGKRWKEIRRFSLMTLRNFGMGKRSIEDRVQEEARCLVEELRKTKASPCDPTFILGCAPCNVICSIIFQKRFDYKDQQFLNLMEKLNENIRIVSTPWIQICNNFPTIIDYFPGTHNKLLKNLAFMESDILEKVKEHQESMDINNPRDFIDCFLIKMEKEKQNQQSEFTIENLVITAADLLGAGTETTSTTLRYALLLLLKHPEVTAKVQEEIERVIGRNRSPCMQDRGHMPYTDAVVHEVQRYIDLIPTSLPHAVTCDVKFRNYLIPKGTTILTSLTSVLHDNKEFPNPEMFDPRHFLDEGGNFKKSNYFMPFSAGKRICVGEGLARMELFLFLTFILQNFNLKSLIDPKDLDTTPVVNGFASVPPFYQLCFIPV
# CYP2C19 inhib – inhibitors of human CYP2C19; P33261; CYP2C19 Supersomes, luciferin-H EGE luminescence, 30 min; inhibition, % at 5 µM; actives 21% (n = 96,000);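 active = CYP2C19 inhibition above a set limit at 5 µM in the primary screen, cut at about 50% in these data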;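 also: plate controls were negative control wells for no effect and 2.5 mM tranylcypromine positive control for full effect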
# CYP2C9 act – CYP2C9 (human) activation; actives 1.4% (n = 96,000); AID 1024; recombinant CYP2C9, luciferin-H conversion, luminescence; active compounds read high; factor 1 = untreated enzyme, 0 = blocked; activation factor at 5 µM; P11712;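 active = activation factor of 2 or more for CYP2C9 at a 5 µM dose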;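 also: 0 = sulfaphenazole-blocked wells and 1 = vehicle-only wells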
# The depositor's hits bear a star. Only some compounds are listed: those with a hit (about 31% of all), similar ones and a draw of the others.
SMILES,PLAP activator,CYP2C9 inhib,CYP2C19 act,CYP2C19 inhib,CYP2C9 act
Cc1cc2c3nonc3ccc2n1C,0.8,-13,0.8,22,1.1
Cc1cc(C)c(C)c(S(=O)(=O)NCC(=O)Nc2sc3c(c2C(N)=O)CCCC3)c1C,1.3,22,0.7,32,0.8
Cc1ccc(CNC(=O)CS(=O)CC(=O)O)cc1 (centres undefined),1,-12,1.1,-10,1.1
O=C(Cn1cc2c(n1)CCCC2)N1CCCc2ccccc21,1.2,35,0.7,28,0.6
CC(C)(C)NC(=O)COC(=O)c1cc(F)c(F)cc1Cl,0.9,1,0.2,77*,1
COc1ccc2c(c1)c(=O)oc1cc(OCC(=O)NC3CC3)ccc12,0.8,15,0.4,60*,0.8
CCOC(=O)COc1c(OC)cc(Cl)cc1C1Nc2ccccc2C(=O)N1c1ccc(F)cc1 (centres undefined),1.4,90*,0.3,67*,0.1
COc1ccc(S(=O)(=O)Cc2ccc(C(=O)NCc3cccs3)o2)cc1,0.7,60*,0.7,27,0.4
O=C(CSC1=Nc2ccccc2C2=NC(CC(=O)NC3CCCCC3)C(=O)N12)NCc1ccco1 (centres undefined),1.3,11,1,-2,0.9
NCCCCCc1nnc(SC/C=C/c2ccccc2)o1,1.2,12,0.9,12,0.9
COc1ccc(C)cc1-n1nnnc1SCc1csc(C)n1,1.7,73*,0,99*,0.3
COCCNS(=O)(=O)c1cc(-c2nn(C)c(=O)c3ccccc23)ccc1C,1.5,70*,0.4,57*,0.3
Clc1ccc(CSc2nnc(-c3ccc4c(c3)OCO4)o2)cc1,0.7,50*,0.8,21,0.5
CC1(C)C(=O)OC(c2c(F)c(F)c(F)c(F)c2F)C2(CCCCC2)C1=O (centres undefined),0.9,0,0.9,7,1
COC(=O)c1sc2ccccc2c1NC(=O)c1cccs1,1.1,60*,0.7,35,0.4
O=c1c2ccccc2nc(SCc2cn3ccsc3n2)n1-c1ccccc1F,1.5,99*,0.2,77*,0
C=C(c1ccc(OCCO)cc1)c1ccc(OCCO)cc1,1,33,0.7,28,0.7
CC1C/C(=N/N2C(=O)CSC2=S)CC(C)(C)C1 (centres undefined),1.9,25,0.7,33,0.8
O=C(CN1CCOCC1)NCCC12CC3CC(CC(C3)C1)C2,1.5,9,0.5,54*,0.9
Cc1sc2ncnc(NCCCO)c2c1C,1.1,17,0.9,14,0.8
Cc1nc(NCc2ccccc2)[nH]c(=O)c1CCC(C)C,0.9,23,0.5,46,0.8
CN(CC(=O)O/N=C(\N)c1cccc([N+](=O)[O-])c1)S(=O)(=O)c1ccccc1,0.7,12,0.4,59*,0.9
COc1cc2c(c(OC)c1)C(c1ccncc1)CC(=O)N2 (centres undefined),0.9,90*,0.2,76*,0.1
COc1ccc(C(=O)Nc2ccccc2-c2nnn(CC(=O)NCc3ccco3)n2)cc1,0.9,75*,0.7,31,0.3
N#Cc1c(NC(=O)CSc2nnnn2C2CCCC2)sc2c1CCCC2,1,28,1,3,0.7
SMILES,PLAP activator,CYP2C9 inhib,CYP2C19 act,CYP2C19 inhib,CYP2C9 act
COc1ccc(C(c2nnnn2CCc2ccccc2)N2CCN(C3CCCC3)CC2)cc1 (centres undefined),1.5,-7,1.2,-18,1.1
Cc1ccc2nc(-c3ccc(NC(=O)CSc4ccccc4)cc3)[nH]c2c1,0.9,59*,0.7,35,0.4
c1ccc(-n2c(SCC3CCCCO3)nnc2-c2cccs2)cc1 (centres undefined),1.1,21,0.9,12,0.8
Cn1c(N2CCOCC2)nc(-c2ccccc2)c1-c1ccccc1,1.6,-98,0.9,6,2*
O=C(CSc1ncccc1-c1nc2ccccc2[nH]1)N1CCCCC1,1.1,-2,1,-2,1
Cc1ccnc(SCCn2c(N3CC(C)CC(C)C3)nc3c2c(=O)n(C)c(=O)n3C)n1 (centres undefined),1.5,41,0.8,19,0.6
CCC(C)n1cnc2c(c1=O)c1nc3ccccc3nc1n2-c1ccc2c(c1)OCCO2 (centres undefined),1.2,30,0.9,10,0.7
O=C(Nc1ccc(Cl)cc1)OCCn1nnnc1C(c1ccccc1Cl)N1CCOCC1 (centres undefined),1.5,54*,0.5,46,0.5
COC(=O)c1ccc(CSc2nc3ccccc3o2)cc1,0.9,-15,1,4,1.2
CCOC(=O)C(C)Oc1cccc2c(=O)n(CC(=O)Nc3ccc(OCC)cc3)ccc12 (centres undefined),0.9,21,0.9,8,0.8
Cc1cccc(NC(=O)CN2C(=O)COc3ccc(Cl)cc32)c1C,1,32,0.1,88*,0.7
CCn1nnnc1NCc1cccn1C,0.8,76*,0.7,26,0.2
Cn1nnnc1SCC(=O)c1ccc(Br)s1,0.9,11,0.4,65*,0.9
CCOC(=O)c1cnn(-c2ccccc2)c1-c1ccccc1,1.1,44,0.5,48,0.6
C=CCN=c1sc(C(=O)OC)cc(=O)n1CC=C,1.1,18,0.5,52*,0.8
N#Cc1c(N)n(CCCN2CCOCC2)c2nc3ccccc3nc12,1.4,32,0.1,89*,0.7
CCC(CC)C(=O)Nc1cccc(S(=O)(=O)c2cccc(NC(=O)C(CC)CC)c2)c1,0.9,8,0.9,11,0.9
Oc1ccc(Br)cc1-c1cc(-c2ccc(Cl)cc2)n[nH]1,1.3,13,1,2,0.9
Cc1cnc(C(=O)OCC(=O)NC(C)C)cn1,1.1,29,1,-1,0.7
CNC(=O)c1nc(C)n(-c2cc(Cl)ccc2Cl)n1,1.2,-13,1.1,-8,1.1
COc1ccc2nc(NC(=O)C(NS(=O)(=O)c3cccc4nsnc34)C(C)C)sc2c1 (centres undefined),2.1*,74*,0.6,41,0.3
CCOC(=O)C1CCCN(C(=O)CCCn2nc(C)n3c(cc4sccc43)c2=O)C1 (centres undefined),1.5,46,0.7,32,0.5
CCOC(=O)C1CCN(CC(=O)c2c(C)[nH]c3ccccc23)CC1,1.1,-13,0.7,28,1.1

# Compound activity: PubChem, Sanford-Burnham Center for Chemical Genomics
